Whole data set: some 33,000 sequences, median “E-score (-0.5 to 0.5)” near -0.01, cut for the highest 2% near 0.26. What follows is part of a selection rich in the highest values, with near analogues and random picks from the rest.
What follows are sequences tested against Ste12 (UniProt P13574) (assay: PBM E-score (8-mer binding enrichment) (E-score (-0.5 to 0.5)); higher = stronger / more preferred TF binding). Details: protein concentration: 200 nM; construct: GST-DNA-binding domain.
Experimental: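 Universal 'all 10-mer' protein binding microarrays (Agilent AMADID 015681) probed with GST-tagged S. cerevisiae TFs (full-length or DBD) made by in vitro transcription/translation (PURExpress), about 100-200 nM. Bound TF was detected with fluorescent anti-GST. Each ungapped 8-mer (which stands for itself and its reverse complement) is scored by the PBM enrichment score (E-score), a modified Wilcoxon-Mann-Whitney statistic from -0.5 to +0.5, computed with the Universal PBM Analysis Suite. Scale: above 0.35 generally sequence-specific binding.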

Sequence of UniProt P13574 (P13574 whole entry, the tested form may be a part): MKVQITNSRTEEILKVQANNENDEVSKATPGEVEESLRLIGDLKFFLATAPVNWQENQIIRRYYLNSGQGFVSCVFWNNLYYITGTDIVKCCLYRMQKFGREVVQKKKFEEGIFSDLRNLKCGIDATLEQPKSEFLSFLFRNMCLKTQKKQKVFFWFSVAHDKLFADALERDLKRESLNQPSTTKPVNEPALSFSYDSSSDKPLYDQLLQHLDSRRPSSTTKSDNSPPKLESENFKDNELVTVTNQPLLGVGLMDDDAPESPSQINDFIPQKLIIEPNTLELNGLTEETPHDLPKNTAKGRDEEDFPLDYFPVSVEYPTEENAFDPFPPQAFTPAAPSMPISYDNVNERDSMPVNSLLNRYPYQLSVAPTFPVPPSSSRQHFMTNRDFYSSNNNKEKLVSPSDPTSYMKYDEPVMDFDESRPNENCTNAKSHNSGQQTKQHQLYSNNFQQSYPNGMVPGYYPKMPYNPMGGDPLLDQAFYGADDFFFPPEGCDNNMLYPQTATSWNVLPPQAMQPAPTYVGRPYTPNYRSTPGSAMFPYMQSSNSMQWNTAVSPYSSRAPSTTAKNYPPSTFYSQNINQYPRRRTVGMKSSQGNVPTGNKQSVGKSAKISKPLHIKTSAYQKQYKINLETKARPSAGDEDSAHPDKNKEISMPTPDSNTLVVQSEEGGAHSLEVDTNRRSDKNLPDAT

| Sequence | PBM E-score |
| --- | --- |
| CAGAAACA | 0.156 |
| AACACATG | 0.128 |
| AACGAAAG | 0.0635 |
| ACTAGCTA | -0.0308 |
| AAAATATT | 0.266 |
| CTCCCATA | -0.0685 |
| AGCCTGTC | -0.181 |
| AGCGCTAT | 0.0744 |
| TAGATCGA | 0.0552 |
| ATGGAAAT | 0.0797 |
| ATCCCCTG | -0.157 |
| TTCTGCAA | 0.182 |
| CGTAAACA | 0.186 |
| CCCGCACA | 0.023 |
| CAGTGGGA | -0.0936 |
| AGAAAGGA | -0.0699 |
| AAGGTCCC | -0.279 |
| AAACGGAT | 0.265 |
| AAATAATC | 0.171 |
| CAATCGAA | -0.021 |
| GTATCAAC | 0.122 |
| CTGATACC | 0.0308 |

| Sequence | PBM E-score |
| --- | --- |
| CACCATCG | -0.197 |
| ACATGGAC | -0.00801 |
| CAGTTTTC | 0.105 |
| CAACTGTA | -0.0454 |
| GAGCTTTA | -0.0834 |
| ATGAATGC | 0.138 |
| GGTTTCCA | -0.0565 |
| AACAGCGC | -0.0225 |
| AGAACTGG | -0.0181 |
| AAAACGCC | 0.099 |
| AACATTTA | 0.29 |
| ATAGTCAT | -0.141 |
| GGATGAAA | 0.395 |
| ATAATATG | 0.248 |
| TCATTAAA | 0.324 |
| CCTCTACG | -0.283 |
| ACTAGTCC | -0.104 |
| GGCGTGGA | -0.0873 |
| CGGCCCCG | 0.0097 |
| ACCCCACT | 0.0311 |
| CGCCCCTA | 0.214 |
| ACCCTCCA | -0.0426 |

| Sequence | PBM E-score |
| --- | --- |
| GGTTGAAA | 0.292 |
| AAACCGTT | 0.00687 |
| TATATTAA | 0.22 |
| CAATATGA | 0.0995 |
| ACGCTCTC | -0.122 |
| CGAAGAAA | 0.195 |
| CAAGAAAA | 0.24 |
| AATTAGGA | 0.145 |
| ATGTTTGG | 0.151 |
| CCCCACCA | 0.102 |
| TAATTCTA | 0.267 |
| ACTGAAAG | 0.175 |
| CCTTTCAG | -0.115 |
| GATAAACA | 0.096 |
| GAATTAAC | 0.00892 |
| ATACCACG | 0.0272 |
| ATTTTGTC | 0.114 |
| GAACCGGA | -0.0365 |
| ATTCCACG | -0.0633 |
| TCTTACAA | 0.0356 |
| ATTTAAAA | 0.314 |
| GGGGCGTA | 0.282 |

| Sequence | PBM E-score |
| --- | --- |
| TGAAAGAA | 0.131 |
| ATATTATC | 0.181 |
| TTTCAAAA | 0.343 |
| TAGTTTGA | 0.0916 |
| GCACAGCA | -0.102 |
| AAGACATG | -0.137 |
| ACTTGAAA | 0.314 |
| CGTTTCAG | 0.482 |
| AGCCATGG | -0.192 |
| ACATATTA | 0.193 |
| AATTTATA | 0.274 |
| GTCTGAAA | 0.314 |
| GAGATGGA | -0.167 |
| TACAACTA | 0.268 |
| CGTTTTGC | 0.197 |
| TTGAAAAA | 0.323 |
| GATCCCCA | 0.0544 |
| CGATTTAA | 0.1 |
| AGCTCAGC | -0.398 |
| CAAAAAAC | 0.298 |

Reference: the supplement of paper PMC3334620
